In PubChem BioAssay (NCATS):
Records with an inconclusive call do not appear. Active and inactive are the calls of the source. Calls come from the whole dose curve; as a rule, active = well fitted cell-killing curve with a large enough effect; inconclusive = small, poorly fitted or top-dose-only effect, or effect the other way; inactive = flat fitted curve, though single readings scatter.

Test system: Tov-21-G
Test: Primary qHTS to identify gynecologic anti-cancer compounds using libraries of approved drugs and bioactive compounds (AID 1345084); note: nearly all actives have a fitted effect of over 55% in size
Settings: Gynecologic cancer cell panel viability, ATPlite luminescence, 48 h; series mostly up to 57.5 µM; activity change, negative = cytotoxicity: at the top concentration
Outline: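 Luminescence from the ATPlite ATP-monitoring reagent indicates viable cell number; lower signal means cytotoxicity. Cells received compound 16 h after seeding and were exposed for 48 h across five concentrations.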
% is set by controls: 0 for no effect and ±100 for the full control effect; potency is the fitted concentration of half-maximal effect.

Question: `C[C@@]1(C(=O)Nc2ccc(F)nc2)CCCN1c1nc(Nc2cc(C3CC3)[nH]n2)c2cccn2n1` was tested. Which Potency did it give?
Answer: Its Potency is 12.6 µM (active).

Question: `C=CC(=O)Nc1cccc(Sc2nc(Nc3ccc(N4CCN(C)CC4)cc3)ncc2Cl)c1` was tested. Which Potency did it give?
Answer: The Potency was 12.6 µM (active).

Question: How did the “activity change, negative = cytotoxicity” value turn out when `COc1ccnc(CS(=O)c2nc3ccc(OC(F)F)cc3[nH]2)c1OC` (stereo not drawn) was run?
Answer: The value was -1.52% (inactive).

Question: With `Cc1c(C(=O)Nc2ccc(N3C[C@@H](C)O[C@@H](C)C3)nc2)cccc1-c1ccc(OC(F)(F)F)cc1` as the molecule, how does the “activity change, negative = cytotoxicity” value read?
Answer: Its value is 0.456% (inactive).

Question: Which “activity change, negative = cytotoxicity” value does the source give for `Cc1cc(-c2ncc(CC(=O)Nc3ccc(-c4cnccn4)cn3)cc2C)ccn1` here?
Answer: Its value is 2.79% (inactive).

Question: For `Clc1ccc(C2(c3ccc(-c4cn[nH]c4)cc3)CCNCC2)cc1`, which Potency is on record?
Answer: The Potency was 12.6 µM (active).

Question: For `CN1c2ccccc2C(=O)N2CCc3c([nH]c4ccccc34)C21` (stereo not drawn), which Potency is on record?
Answer: The Potency was 8.91 µM (active).

Question: Which Potency does the source give for `CC[C@H](CC#N)OC(=O)N[C@@H](C)c1cccc(NC(=O)Nc2ccc(-c3cnco3)c(OC)c2)c1` here?
Answer: Its Potency is 1.26 µM (active).

Question: With `CCN(CCO)CCCOc1ccc2c(Nc3cc(CC(=O)Nc4cccc(F)c4)[nH]n3)ncnc2c1` as the molecule, how does the “activity change, negative = cytotoxicity” value read?
Answer: The value was -14.3% (inactive).

Question: With `NC(=O)c1noc([C@H](CCCC2CCCCC2)CC(=O)NO)n1` as the molecule, how does the “activity change, negative = cytotoxicity” value read?
Answer: The value was -18.1% (inactive).

Question: With `N#CC1(c2cccc(C(=O)Nc3cc(Oc4ccc5nc(NC(=O)C6CC6)sc5n4)ccc3F)c2Cl)CC1` as the molecule, how does the Potency read?
Answer: Its Potency is 3.98 µM (active).

Question: How did the “activity change, negative = cytotoxicity” value turn out when `O=C(CCCN1CCN(c2ccc(F)cc2)CC1)NC1c2ccccc2CSc2ccccc21` (stereo not drawn) was run?
Answer: The value was -4.82% (inactive).

Question: How did the “activity change, negative = cytotoxicity” value turn out when `O=C(Nc1cccc2c(=O)cc(-c3nn[nH]n3)oc12)c1ccc(OCCCCc2ccccc2)cc1` was run?
Answer: The value was -1.41% (inactive).

Question: For `C[C@H](c1ccc(F)cc1CCCC(=O)O)N(c1cc(F)ccc1F)S(=O)(=O)c1ccc(Cl)cc1`, which “activity change, negative = cytotoxicity” value is on record?
Answer: Its value is -3.44% (inactive).

Question: Which “activity change, negative = cytotoxicity” value does the source give for `COc1nccc(-c2c(-c3ccc(F)cc3)ncn2C2CCC(O)CC2)n1` (stereo not drawn) here?
Answer: The value was -10.3% (inactive).

Question: For `CN[C@@H](C)[C@H]1[C@H](O)C[C@@]2(C)[C@@H]3CC[C@H]4C(C)(C)[C@@H](NC)CC[C@@]45C[C@@]35CC[C@]12C`, which activity change, negative = cytotoxicity is on record?
Answer: The activity change, negative = cytotoxicity was -6.08% [at 11.6 µM] (inactive).

Question: With `C[C@@H]1CCO[C@H]2Cn3cc(C(=O)NCc4ccc(F)cc4F)c(=O)c(O)c3C(=O)N12` as the molecule, how does the Potency read?
Answer: The Potency was 25.1 µM (active).

Question: Which “activity change, negative = cytotoxicity” value does the source give for `O=C(Nc1ccc(OC(F)(F)F)cc1)c1sccc1NCc1ccnc2ccccc12` here?
Answer: Its value is 0.379% (inactive).

Question: Which “activity change, negative = cytotoxicity” value does the source give for `CC(=O)Nc1cccc(-n2c(=O)n(C3CC3)c(=O)c3c(Nc4ccc(I)cc4F)n(C)c(=O)c(C)c32)c1` here?
Answer: The value was -40.6% (inactive).

Question: `C[C@@H](N)c1ccc(C(=O)Nc2ccnc3[nH]ccc23)cc1` was tested. Which Potency did it give?
Answer: Its Potency is 31.6 µM (active).

Question: With `Nc1ccc(-c2ccc3ncc4ccc(=O)n(-c5cccc(C(F)(F)F)c5)c4c3c2)cn1` as the molecule, how does the Potency read?
Answer: Its Potency is 17.8 µM (active).

Question: With `Cc1cnc(CNC(=O)c2c(=O)c3ccc(N4CCCN(C)CC4)nc3n3c2sc2ccccc23)cn1` as the molecule, how does the activity change, negative = cytotoxicity read?
Answer: The activity change, negative = cytotoxicity was -27.4% [at 11.6 µM] (inactive).

Question: For `CCC(=O)N1CCN(c2ccc(-n3c(=O)ccc4cnc5ccc(-c6cnc7ccccc7c6)cc5c43)cc2C(F)(F)F)CC1`, which Potency is on record?
Answer: Its Potency is 0.0794 µM (active).
